Screens as filed in PubChem BioAssay.
CCT chaperon mod – cytosolic chaperonin activity modulation. purified chaperonin ATPase assay, HTRF ADP detection, 30 min. activity change, % (test concentration not listed), hits read low. hit rate 0.3% among 360,000; in the data active means activity change below about -30%; further: on the % scale 0 is the no-effect control and ±100 the full control effect
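TRiC (40 or 20 nM final, by batch activity) in 30 mM Tris pH 7.4, 100 mM KCl, 5 mM MgCl2, 1 mM DTT was treated with compound at 76 uM single dose, then 10 uM ATP, 30 min at 37 °C. ADP was read by HTRF Transcreener.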
Nrf2 inh – inhibitors of Nrf2 signaling. A549 ARE-Fluc reporter, luciferase luminescence, 18-24 h. Potency, µM (highest dose often 46 µM), for the others: at the top dose activity change, negative = inhibition, hits mostly inhibitors. hit rate 2.1% among 360,000; further: potency means the concentration at half of the fitted maximal effect; on the % scale 0 is the no-effect control and ±100 the full control effect; nearly all actives have a fitted effect of over 60% in size
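Nrf2 function is reported as luminescence of an ARE-controlled luciferase in A549 cells. Compounds were tested at several concentrations, and a CellTiter-Fluor read on the same wells flagged cytotoxicity.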
Nrf2 activator – activators of Nrf2 (ARE) signaling; hit rate 0.31% among 410,000; AREc32 ARE-luciferase reporter (MCF7-derived line), luminescence, 24 h; Potency, µM (series often up to 46.1 µM), inactives show at the highest dose activation, most hits filed as activators; further: potency means the concentration at half of the fitted maximal effect; % of control where 0% means no effect; nearly all actives have a fitted effect of over 65% in size
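AREc32 cells carrying an ARE-driven firefly luciferase reporter were seeded at 1000 cells/well in OPTI-MEM with 5% FBS, then exposed to compound for 24 hr at 37 deg C. Luminescence was read with Steady-Glo after 30 min at RT.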
A549 viability – kills or reduces viability of A549 cells in Nrf2 counter-screen; AID 504648; hit rate 0.16% among 390,000; A549 ARE-Fluc cells, CellTiter-Fluor viability, 18-24 h; Potency, µM (series often up to 46 µM), without a hit: top-dose activity change, negative = cytotoxicity, actives largely listed as inhibitors; further: potency means the concentration at half of the fitted maximal effect; on the % scale 0 is the no-effect control and ±100 the full control effect
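Cytotoxicity counterscreen: CellTiter-Fluor fluorescence was measured in A549 ARE_Fluc cells after 18-24 h of compound exposure in a concentration series. The subsequent BugLite luminescent read reports ARE-luciferase activity.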
AT treatment – candidate therapy for ataxia-telangiectasia; F2112 A-T fibroblasts, KAP-1 phosphorylation AlphaLISA; neocarzinostatin DNA damage 30 min before lysis; Potency, µM (series often up to 57.5 µM), for inactives: at the highest dose activation, most hits filed as activators; hit rate 0.19% among 320,000; further: potency means the concentration at half of the fitted maximal effect; % of control where 0% means no effect; nearly all actives have a fitted effect of over 45% in size
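hTERT-immortalized A-T patient fibroblasts (F2112), 500 cells/well in OPTI-MEM, 1% FBS, got compounds for 60 min, then NCS for 30 min at 37C. Lysates were then assayed for phospho-KAP-1 by AlphaLISA (anti-pKAP1 donor, anti-KAP1 acceptor beads), 6 hr at 25C.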
TCR act – T cell receptor activation; Potency, µM (top dose mostly 9.22 µM), for the others: top-dose activation of IL-2 secretion, usual class: activators; AID 504894; primary human leukocytes, anti-CD3, IL-2 HTRF, 48 h; 330,000 tested, under 10 active; further: % of control where 0% means no effect
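Activity was scored as IL-2 release from primary human leukocytes given only a TCR signal (a-CD3 beads) plus compound for 48 hr. Detection used a two-antibody HTRF format read at 665nm.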
* = called active by the depositor; [ ] = remark or other dose. Hits are enriched below; roughly 2.6% of the tested compounds scored in any of these assays. Unless noted, the call rests on the fitted dose curve; in most records, active means well fitted curve in the direction sought with a large enough effect; inconclusive means small, poorly fitted or top-dose-only effect, or another doubt; inactive means no such curve, though single readings can be large; an effect the other way counts as inactive or inconclusive.

For COc1cccc(NS(=O)(=O)c2ccc3c(c2)n(C)c(=O)n3C)c1 the results were Nrf2 inh inconclusive, Nrf2 activator 2% and A549 viability -1%.
Screening O=C(C1=C[C@@H](c2ccc(Br)cc2)C[C@@H](OCc2ccc(CO)cc2)O1)N1CCN(Cc2ccccc2)CC1 returned CCT chaperon mod -4, Nrf2 inh 21µM*, Nrf2 activator -3%, A549 viability inconclusive, AT treatment -2% and TCR act -15%.
Screening CN(Cc1ccc(F)cc1)C(=O)c1ccc(NS(=O)(=O)c2ccccc2)cc1 returned CCT chaperon mod -3, Nrf2 inh -12%, Nrf2 activator 2%, A549 viability -4% and AT treatment -2%.
For N#C/C(=C\c1ccc(-c2nc3ccccc3s2)o1)C(N)=O the results were CCT chaperon mod 2, Nrf2 inh inconclusive, Nrf2 activator 11µM*, A549 viability -4%, AT treatment -5% and TCR act 12%.
For COc1ccc(CCC(=O)NCc2nc3cccnc3n2Cc2ccc(OC)cc2)cc1 the results were Nrf2 activator 0% and A549 viability 6%.
COc1ccc(C#CC2=CC(=O)CC(C)(C)C2)cc1 was read as CCT chaperon mod 0 and Nrf2 activator 13µM*.
For O=C(Cc1ccccc1)Nc1scc(-c2ccccc2)c1C(=O)N1CCOCC1 the results were CCT chaperon mod 0, Nrf2 inh 11%, Nrf2 activator 0%, A549 viability 3%, AT treatment -2% and TCR act -5%.
For Nc1c(C(O)(C(F)(F)F)C(F)(F)F)ccc2ccccc12 the results were CCT chaperon mod -1, Nrf2 inh inconclusive, Nrf2 activator 0%, A549 viability inconclusive, AT treatment 28µM* and TCR act -3%.
Screening COc1cc(/C=C2\CC/C(=C\c3cc(OC)c(O)c(OC)c3)C2=O)cc(OC)c1O returned CCT chaperon mod -2, Nrf2 inh 16µM*, Nrf2 activator -1%, A549 viability inconclusive, AT treatment -6% and TCR act 0%[46.1 µM].
CCOC(=O)CS(=O)(=O)c1nc(-c2ccc(F)cc2)cc(C(F)(F)F)n1 was read as CCT chaperon mod -11, Nrf2 inh 16µM*, Nrf2 activator inconclusive, A549 viability inconclusive, AT treatment -1% and TCR act -10%.
For Cc1ccccc1-c1nc(CS(=O)(=O)CC(=O)NCC(C)c2ccccc2)c(C)o1 (stereo not given) the results were Nrf2 inh 0%, Nrf2 activator 4% and A549 viability 1%.
For Nc1ccc(C(=O)C(=O)c2ccc(N)cc2)cc1 the results were CCT chaperon mod -2, Nrf2 inh 11%, Nrf2 activator 0%, A549 viability 4%, AT treatment -9% and TCR act 0%.
CC(=O)NC(=S)Nc1cc(C(F)(F)F)ccc1N1CCOCC1 was read as CCT chaperon mod -3, Nrf2 inh 26µM*, Nrf2 activator 4%, A549 viability 3%, AT treatment 4% and TCR act 1%[46.1 µM].
Cn1c(-c2ccccc2)nc2cnccc21 was read as CCT chaperon mod 0, Nrf2 inh -3%, Nrf2 activator -1%, A549 viability -2%, AT treatment 20µM* and TCR act -1%.
Screening C=C1C(=O)OC2C1CCC(C)=C1C(=O)C3OC3(C)C12 (stereo not given) returned CCT chaperon mod 0, Nrf2 inh 16µM*, Nrf2 activator -3%, A549 viability inconclusive and TCR act 2%.
For CC(=O)N(C)c1ccc(OCC(O)Cn2c3ccc(Cl)cc3c3cc(Cl)ccc32)cc1 (stereo not given) the results were CCT chaperon mod 0, Nrf2 inh 21µM*, Nrf2 activator -2%, A549 viability inconclusive, AT treatment -9% and TCR act 2%.
Screening Cc1ccc(S(=O)(=O)c2cc3ccc(O)cc3oc2=O)cc1C returned CCT chaperon mod -1, Nrf2 inh -27%, Nrf2 activator 22%, A549 viability 5%, AT treatment 20µM* and TCR act -5%.
Screening COc1ccc(Br)cc1/C(C)=N/NC1=NCCN1 returned CCT chaperon mod -1, Nrf2 inh 12µM*, Nrf2 activator 5%, A549 viability 1%, AT treatment 1% and TCR act -6%.
Cc1cccc(NC(=O)C2CCCN(c3nnc(-n4c(C)ccc4C)s3)C2)c1C (stereo not given) was read as Nrf2 inh -8%, Nrf2 activator 22% and A549 viability -4%.
Cc1cccc(N2CCN(C(=O)c3cccc(N4CCCC4=O)c3)C(C)C2)c1 (stereo not given) was read as CCT chaperon mod -1, Nrf2 inh -5%, Nrf2 activator -1%, A549 viability -10%, AT treatment -2% and TCR act 2%.
`COc1ccccc1NS(=O)(=O)c1cccc(NC(=O)Nc2ccc(Cl)cc2)c1` gave CCT chaperon mod -3, Nrf2 inh inconclusive, Nrf2 activator 5%, A549 viability inconclusive and AT treatment -4%.
Screening Cc1cc(C)n2c(SCc3ccc(Br)cc3)nnc2n1 returned CCT chaperon mod 2, Nrf2 inh -16%, Nrf2 activator 5%, A549 viability -5%, AT treatment 3.5µM* and TCR act 7%.
Screening COc1ccc(S(=O)(=O)Nc2ccc(F)cc2)cc1N(C)S(=O)(=O)c1ccc(Cl)cc1 returned CCT chaperon mod 2, Nrf2 inh inconclusive, Nrf2 activator 8%, A549 viability -29%, AT treatment 12% and TCR act 6%.
For CCOc1ccc(NC(=O)c2ccc3c(SCC(=O)O)c4c(nc3c2)CCC4)cc1 the results were Nrf2 inh 5%, Nrf2 activator 0% and A549 viability 2%.
Screening COc1ccccc1C(=O)N=c1sc2c(C)ccc(OC)c2n1C returned CCT chaperon mod -1, Nrf2 inh 24%, Nrf2 activator 4%, A549 viability 9%, AT treatment 16µM* and TCR act 3%.
`CCN(CC)CCC(=O)Nc1cccc2c1C(=O)c1ccccc1C2=O` gave CCT chaperon mod 1, Nrf2 inh 16µM*, Nrf2 activator -2%, A549 viability 21µM*, AT treatment -1% and TCR act -32%.
Screening CCC(Sc1nc(C)cc(=O)[nH]1)C(=O)Nc1sc2c(c1C#N)CCCC2 (stereo not given) returned CCT chaperon mod -2, Nrf2 inh 0%, Nrf2 activator 2%, A549 viability 1%, AT treatment -14% and TCR act 1%.
